# The list is not random: actives were taken first. Their share in the collection is about 11%.
# HEK cytotox = HEK 293 cell cytotoxicity | HEK 293 viability, ATP luminescence (CellTiter-Glo), 48-72 h | Potency, µM (highest dose often 115 µM), for inactives: at the highest dose activity change, negative = cytotoxicity, most hits filed as inhibitors | hit rate 6.6% among 94,000; further: nearly all actives have a fitted effect of over 60% in size
#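 HEK 293 seeded at 250 cells/well receive compound via pintool. After 48 or 72 hr at 37 degree Celsius, 5% CO2 and 95% humidity, CellTiter-Glo is dispensed and luminescence read following 10 min at room temperature.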
# NIH3T3 tox = kills NIH 3T3 cells. NIH 3T3 viability, CellTiter-Glo ATP luminescence, 48-72 h. Potency, µM (series often up to 96.7 µM), inactives show top-dose activity change, negative = cytotoxicity, most hits filed as inhibitors. hit rate 4.3% among 94,000; further: nearly all actives have a fitted effect of over 55% in size
#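 First NIH 3T3 cells are plated at 400 cells/well; next compound is pinned in; then plates incubate 48 or 72 hr at 37 °C; finally CellTiter-Glo is added and luminescence read after 10 min.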
# FLuc inh = blocks purified firefly luciferase enzyme activity | Potency, µM (highest dose often 115 µM), hits mostly inhibitors | purified P. pyralis luciferase, luminescence, biochemical | hit rate 2.5% among 76,000; further: nearly all actives have a fitted effect of over 65% in size
# Target sequence (P08659 whole entry, looked up): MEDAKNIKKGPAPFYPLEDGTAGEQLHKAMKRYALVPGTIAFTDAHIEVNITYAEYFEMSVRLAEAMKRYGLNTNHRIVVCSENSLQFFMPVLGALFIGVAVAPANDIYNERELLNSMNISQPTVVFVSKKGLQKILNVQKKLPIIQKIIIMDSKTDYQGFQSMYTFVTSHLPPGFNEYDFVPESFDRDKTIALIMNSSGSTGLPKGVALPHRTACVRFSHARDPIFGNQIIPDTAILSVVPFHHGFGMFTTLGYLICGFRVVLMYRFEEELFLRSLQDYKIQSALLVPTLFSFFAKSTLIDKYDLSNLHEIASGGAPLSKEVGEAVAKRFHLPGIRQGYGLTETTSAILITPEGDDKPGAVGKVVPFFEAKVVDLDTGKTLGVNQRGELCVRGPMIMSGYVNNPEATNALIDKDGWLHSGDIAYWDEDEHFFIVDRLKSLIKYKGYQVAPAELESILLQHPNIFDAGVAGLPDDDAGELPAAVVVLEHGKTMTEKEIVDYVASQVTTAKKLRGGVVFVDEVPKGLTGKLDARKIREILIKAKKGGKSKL
#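 Luminescence read by CCD imager after adding enzyme (10nM final) to wells holding compound, titrated in qHTS. Substrates 10uM each D-luciferin and ATP; buffer 50mM Tris acetate pH 7.5, 10mM Mg acetate, Tween-20, BSA.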
# hNpr1 antagonist = human Npr1 receptor antagonism | HEK293 hNpr1 GloSensor cGMP, ANP-stimulated luminescence | P16066 | AID 1347048 | hit rate 1.6% among 76,000 | Potency, µM (doses to about 46.3 µM), for inactives: top-dose activity change, negative = inhibition, actives largely listed as inhibitors; calls by dose curve; further: nearly all actives have a fitted effect of over 60% in size
#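 HEK293 cells stably expressing human Npr1 and cGMP GloSensor pGS-40F, loaded 2 h with 2% GloSensor reagent, given compound 30 min at room temperature. Luminescence read before and 20 min after 0.1 nM hNppA.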
# * marks the source's active call; other numbers are inactive results; i = inactive; ? = inconclusive; . = no result given; [ ] = another dose, or the depositor's remark. Unless noted, the call rests on the fitted dose curve; in most records, active means well fitted curve in the direction sought with a large enough effect; inconclusive means small, poorly fitted or top-dose-only effect, or another doubt; inactive means no such curve, though single readings can be large; an effect the other way counts as inactive or inconclusive. On the % scale 0 is the no-effect control and ±100 the full control effect; potency means the concentration at half of the fitted maximal effect.
SMILES,HEK cytotox,NIH3T3 tox,FLuc inh,hNpr1 antagonist
O=C(Cc1ccc(F)cc1)N1CCC2(CC1)CC(=O)N(c1ccccc1)c1ccccc1O2,40µM*,40µM*,i,-9%
CC(=O)N(C1CC1)C1CCOC2(CCN(C(=O)COc3ccc(C)cc3)CC2)C1 (centres undefined),?,-10%,i,3%
Cc1noc(C)c1-c1cc2c(c(-c3cccc(OC(C)C)c3)c1)C(=O)N(C)C2,?,?,i,1.8µM*
Cc1cccc(NC(=O)Nc2ccc(C)n(CC(=O)Nc3ccc(C)c(C)c3)c2=O)c1,28µM*,32µM*,i,-3%
COc1ccc(-c2cccc(C(=O)NCCCc3ccccc3)c2)nn1,79µM*,?,.,.
COc1cc(CN2CCN(c3ncnc(C)c3C)CC2CCO)cc(OC)c1 (centres undefined),?,-38%,i,1%
O=C(c1ccccc1Cl)N1CCC(C(=O)N2CCC(c3nc4ncccc4[nH]3)CC2)CC1,i,2%,.,.
CC(=O)N1CCCCC1c1nc(CCOc2ccc(F)cc2)no1 (centres undefined),i,-9%,.,.
CN1c2cc(C(=O)Nc3ccc(OC(F)(F)F)cc3)ccc2C(=O)N2CCCC21 (centres undefined),-24%,-1%,40µM*,0%
O=C1CCNc2ccccc2CN1C1CC1,-20%,?,.,.
CCC(C(=O)NCCn1ccn2nc(-c3cccc(OC)c3)cc2c1=O)c1ccccc1 (centres undefined),?,?,14µM*,?
O=C(c1ccc(C2CCCNC2)cc1)N(Cc1ccccn1)C1CCCCC1 (centres undefined),-27%,-13%,i,-1%
Cc1ccc(-c2noc([C@@H]3C[C@H](NS(=O)(=O)Cc4ccccc4)CN3C)n2)cc1,100µM*,79µM*,i,-22%[70.6 µM]
CN1c2cc(C(=O)Nc3cccc(Br)c3)ccc2C(=O)N2CCCCC21 (centres undefined),35µM*,?,?,0%
COc1ccccc1-c1ccc(C(=O)N2CCC(C(=O)NCC3CC3)CC2)cc1,?,-25%,.,.
CC(C)c1nccn1C1CN(C(=O)COc2ccccc2)C1,-26%,?,.,.
COc1ccc(F)cc1-c1cccc(C(=O)NCCNC(=O)c2ccc(Cl)nc2)c1,40µM*,?,.,.
COc1ccc(-c2cc(N3CCCC(NC(=O)c4ccc(C)cc4)C3)n[nH]2)cc1 (centres undefined),?,?,?,-9%
Cc1ccc(C(=O)N2CCC(n3cc(-c4nc(-c5ccccc5)no4)nn3)C2)s1 (centres undefined),?,-13%,i,?
CNC(=O)c1cccc(-c2cnc(Nc3ccc4c(c3)OCCO4)c3c2CCO3)c1,79µM*,?,5.6µM*,?
COc1ncccc1-c1cnc2n[nH]c(-c3ccc4c(c3)OCO4)c2n1,45µM*,45µM*,i,-19%[70.6 µM]
O=C(CN1C(=O)NC2(CCOCC2)C1=O)Nc1ccc(Cl)cc1,-2%,-16%,i,18%
O=C(N[C@@H]1CN(Cc2cc(F)cc(F)c2)C[C@H]1CO)c1ccccc1,-81%,-64%,i,2%
C[C@]1(CO)[C@H]2Cc3sc(NC(=O)c4c(F)cccc4F)nc3[C@@H](CC(=O)NC3CC3)[C@]2(C)CC[C@H]1O,-2%,-18%,i,4%
CN(C(=O)Cc1ccc(F)cc1)C1CCCc2ccccc21 (centres undefined),100µM*,-24%[138 µM],i,0%[70.6 µM]
SMILES,HEK cytotox,NIH3T3 tox,FLuc inh,hNpr1 antagonist
c1coc(CN2CC(Oc3ccc(-c4noc(-c5ccncc5)n4)cc3)C2)c1,18µM*,?,4µM*,11µM*
CSc1ccc(-c2cccc(C(=O)NCC(=O)NCc3cccc(C(F)(F)F)c3)c2)cc1,40µM*,?,.,.
Nc1ncccc1CN1CC(COc2ccccc2)C2(C1)CN(c1ccccc1)C2 (centres undefined),35µM*,40µM*,i,-30%[70.6 µM]
COc1ccc(C(=O)N2CCC[C@H](n3c(=O)n(CC4CC4)c4cccnc43)C2)cc1F,?,?,i,0%
COc1ccc(-c2ccc(C(=O)N3CCN(C(=O)C4CC4)CC3)cc2)nn1,-14%,-28%,.,.
Cc1cccc(CC(=O)N2CCC[C@H](n3c(=O)n(Cc4ccccc4)c4cccnc43)C2)c1,40µM*,?,i,?
CC(C)NC(=O)c1nc2cccnc2n(CCc2ccccc2)c1=O,20µM*,?,.,.
COc1cccc(S(=O)(=O)N2CCC3(C2)C(=O)Nc2ccccc23)c1 (centres undefined),-27%,-16%,.,.
COCC1CN(C)CC12CCN(C(=O)CCCc1ccccc1)CC2 (centres undefined),?,?,i,2%
O=C(CCc1nnn2c1CN(C(=O)c1nccc3ccccc13)CC2)N1CCCC1,-13%,-21%,.,.
O=C1CO[C@H]2CN(c3ncccn3)C[C@H]2N1Cc1ccncc1,i,i,i,0%[70.6 µM]
Cc1nn(-c2ccccc2)c(C)c1[C@@H]1C=C[C@@H](NC(=O)c2ccco2)C1,?,?,i,35µM*
CC(=O)NC1(C)CCN(Cc2cccc(-c3cccc(Cl)c3)c2)C1 (centres undefined),79µM*,?,?,2%[70.6 µM]
CC(C(=O)NCc1ccccc1F)C1CCOCC1 (centres undefined),8%,i,i,0%
O=C(Nc1ccc2c(N3CCOCC3)ncnc2c1)c1cccc(Br)c1,63µM*,?,i,-16%
Cc1ccc(-c2cc(C(=O)NCCCc3ccccc3)c3cnn(C)c3n2)cc1,-11%,-5%,.,.
O=C(NCc1cccc(C(F)(F)F)c1)c1ccc2nnc(C3CCCC3)n2c1,45µM*,?,.,.
CC(=O)N1CCC(O)(c2csc(CN3CCN(C)CC3)n2)CC1,-15%[172 µM],-3%[174 µM],i,0%[70.6 µM]
C=CCn1cc2c3c(cccc31)[C@H](CC(C)C)N[C@H](C(=O)NCCC)C2,50µM*,71µM*,i,1%[70.6 µM]
O=C(c1ccn(C(F)F)n1)N1CCc2nc(-c3ccc(Cl)cc3)[nH]c2C1,89µM*,?,?,0%
CC(C)N1CCC[C@H]1c1nc(-c2ccc(N3CCN(C)CC3)nc2)no1,-13%[172 µM],-1%[138 µM],i,5%[70.6 µM]
CN1CCN(c2ccc(-c3cn(C)c(=O)n4cc(CNc5ccccc5)nc34)cn2)CC1,71µM*,50µM*,i,-1%[70.6 µM]
O=C(Cc1ccc(F)cc1)N1CCc2nc(-c3ccc(Cl)cc3)nc(-c3ccccc3)c2C1,35µM*,?,i,8%
Cc1ccc(-c2cccc(CN3CCCC3C(=O)NC3CCC3)c2)cc1Cl (centres undefined),28µM*,40µM*,.,.
O=C(NCc1cccc(F)c1)C1CCCN(c2nccc(Nc3ccccc3F)n2)C1 (centres undefined),?,28µM*,.,.
CCNC(=O)CN1CCN(c2nccc(C3CCCC3)n2)CC1,-9%,-3%,i,3%
CCOc1ccc(CC(=O)NC2CCN(c3cc(-c4ccc(F)cc4)[nH]n3)C2)cc1OCC (centres undefined),?,?,i,-20%

# Screens (PubChem BioAssay)
